Results taken from PubChem BioAssay AID1986 (Sanford-Burnham Center for Chemical Genomics, 2009).
About 890 (0.31%) of roughly 290,000 compounds were called active. No stated cut-off is given here; in the data, active means inhibition mostly above about 52% (no sharp cut-off); inactive means mostly below about 76%. For the sample, actives were picked, then their nearest neighbours and some compounds at random.

Test: cell-free HIV fusion peptide-binding blockers – biochemical, uHTS, fluorescence dequenching, primary screen (AID 1986)
Details: 30 min, stronger effect = higher value
[1] = measured here: repeat confirmation average inhibition, at 18.6 µM

| SMILES | inhibition (at 20 µM) | inhibition [1] |
| --- | --- | --- |
| Nc1c(C(=O)N/N=C/c2cccnc2)oc2nc(-c3ccccc3)cc(-c3ccco3)c12 | 32.7% (inactive) |  |
| Cc1ccc(NC(=O)c2cc(S(=O)(=O)N3CCOCC3)cn2C)cc1Cl | -0.7% (inactive) |  |
| COc1ccc(CNC(=O)Oc2ccccc2)cc1Cl | -0.6% (inactive) |  |
| Cc1ccc(S(=O)(=O)N(CC(=O)Nc2ccccc2C(=O)O)c2ccccc2C)cc1 | 9.7% (inactive) |  |
| CCOC(=O)C1=C(COC(=O)C2(C)CC2(Cl)Cl)NC(=O)NC1c1ccccc1 (stereo not drawn) | -1.7% (inactive) |  |
| CN(C)c1cccc(NC(=O)c2cccc3ccccc23)c1 | -1.2% (inactive) |  |
| CC1(C)NC(=O)N(CC(O)CN(Cc2ccccc2)Cc2ccccc2)C1=O (stereo not drawn) | 0.1% (inactive) |  |
| O=S(=O)([N-]c1nc2ccccc2nc1-[n+]1ccc(-c2ccncc2)cc1)c1ccccc1 | 83.2% (active) |  |
| CCOCCCNc1nc2c(C)cccn2c(=O)c1/C=C1\SC(=S)N(CC(C)C)C1=O | 58.9% (active) | 63.6% |
| N#C/C(=C\c1ccc(-c2ccccc2C(=O)O)o1)c1nc2ccccc2[nH]1 | 29.4% (inactive) |  |
| CC1CCN(c2ccc3nnc(CCC(=O)N4CCN(c5ccccc5F)CC4)n3n2)CC1 | 0.3% (inactive) |  |
| COc1ccc(C(=O)/C(C#N)=N/Nc2ccc([N+](=O)[O-])cc2)cc1 | 5.5% (inactive) |  |
| O=C1OC(c2ccco2)=N/C1=C\c1ccc(-c2cccc(C(F)(F)F)c2)o1 | 55.6% (active) | 164% |
| Nc1ccc2nc3c(=O)n(C4CCCCC4)c(=O)[nH]c3nc2c1 | 146% (inactive) |  |
| O=C(O)CCCCCN1C(=O)/C(=C\c2ccc(-c3ccc(Cl)cc3)o2)SC1=S | 82.2% (active) |  |
| N#Cc1cccc(NC(=O)CSc2ccccc2)c1 | -0.6% (inactive) |  |
| O=C1CCN(Cc2ccccc2)CCN1[C@H](CO)c1ccccc1 | 1.5% (inactive) |  |
| CCN1C(=O)c2cccc3c(S(=O)(=O)Nc4ccncc4)ccc1c23 | 3.5% (inactive) |  |
| COc1cccc(C=N[C@@H](CO)[C@@H](O)c2ccc([N+](=O)[O-])cc2)c1O | -1% (inactive) |  |
| O=S(=O)(NCCC1CC1(Cl)Cl)c1ccccc1 (stereo not drawn) | -2% (inactive) |  |
| CSC1=NSC2=NC(=O)/C(=C/c3coc4ccccc4c3=O)C(=N)N12 | 91.2% (active) |  |
| CC(C)CC1=NN2C(=N)/C(=C\c3coc4ccccc4c3=O)C(=O)N=C2S1 | 148% (inactive) |  |
| Nc1ccc2c3c(cccc13)C(=O)N(c1ccccc1)C2=O | 142% (inactive) |  |
| CCOC(=O)C(=CNc1ccc(C(F)(F)F)cc1Cl)C(=O)OCC | 0.9% (inactive) |  |

| SMILES | inhibition (at 20 µM) | inhibition [1] |
| --- | --- | --- |
| COc1ccc(NC(=S)NNc2ccc(S(=O)(=O)Nc3ccccc3C(=O)O)cc2[N+](=O)[O-])cc1 | 52.4% (active) |  |
| N#C/C(=C\c1ccc(-c2ccc(F)cc2)o1)C(=O)Nc1nc(-c2cccs2)cs1 | 14.4% (inactive) |  |
| CC(=O)Nc1cccc(NC(=O)c2ccc([N+](=O)[O-])cc2Cl)c1 | 3.5% (inactive) |  |
| CC(C(=O)N(C)C1CCS(=O)(=O)C1)N1C(=O)/C(=C/c2ccco2)SC1=S (stereo not drawn) | 24.8% (inactive) |  |
| CCOc1cc(NC(=S)NCCCN2CCOCC2)c(OCC)cc1NC(=O)c1cccs1 | -2.2% (inactive) |  |
| O=Cc1ccc(-c2nc3ccccc3s2)o1 | 1.2% (inactive) |  |
| COCCCn1c(=O)/c(=C\c2cccc(OC)c2OC)s/c1=C(/C#N)C(=O)Nc1ccc(C(=O)O)cc1 | 54.1% (inactive) | 33.7% |
| CC(=O)c1cc(NC(=O)c2ccc(C)cc2)c(=O)oc1/C=C/N(C)C | 25.7% (inactive) |  |
| COc1ccc(/C=c2\sc3nc(-c4ccccc4)c(-c4ccccc4)n3c2=O)cc1OC | -0.1% (inactive) |  |
| O=C(O[C@@H]1OC2COC(=O)c3cc(O)c(O)c(O)c3-c3c(cc(O)c(O)c3O)C(=O)O[C@@H]([C@H]1O)[C@@H]2O)c1cc(O)c(O)c(O)c1 | 31.6% (inactive) |  |
| Oc1c(Br)cc(/C=N/n2c(-c3ccccc3)n[nH]c2=S)c(O)c1Br | 53.2% (active) |  |
| O=C(NCc1ccc2c(c1)OCO2)c1ccc(CSCc2ccccc2Cl)o1 | 0.4% (inactive) |  |
| CN(C)c1ccc(/C=C2\CCCCC2=O)cc1 | 3.4% (inactive) |  |
| Cc1ccc(CSc2nc3ccccc3c(=O)n2CCCC(=O)NCc2ccco2)cc1 | -1.1% (inactive) |  |
| CC1=CC(=C(C#N)C#N)c2ccccc2N1C | 146% (inactive) |  |
| Cc1nc(SCC(=O)N2c3ccccc3Sc3ccccc32)n[nH]1 | -1.2% (inactive) |  |
| COc1cc2nc(CN3CCN(C(c4ccccc4)c4ccccc4)CC3)[nH]c(=O)c2cc1OC | 2.2% (inactive) |  |
| O=c1c2cccc3c(N4CCOCC4)ccc(c32)c2nc3ccccc3n12 | 113% (active) |  |
| COc1ccc(/C=C(\C#N)c2nc3ccccc3[nH]2)cc1O | -0.7% (inactive) |  |
| Nc1c(C(=O)N/N=C/c2cccnc2)oc2nc(-c3ccco3)cc(-c3ccco3)c12 | 99.1% (inactive) | 9.2% |
| O=C(NC1CC1)C1CCN(C2CCN(C(=O)Cc3ccc4c(c3)OCO4)CC2)CC1 | 0.5% (inactive) |  |
| CN(C)/C=C/C(=O)c1ccc(S(=O)(=O)c2ccccc2)cc1 | 2.7% (inactive) |  |
| Cc1ccccc1-n1ncc2c1CC(C)(C)CC2NC(=O)c1cn[nH]c1C (stereo not drawn) | -0.7% (inactive) |  |
| CCCCNC(=O)O/N=C(\N)CS(=O)(=O)C(C)(C)C | -2.3% (inactive) |  |

| SMILES | inhibition (at 20 µM) | inhibition [1] |
| --- | --- | --- |
| O=C(Nc1cccc(S(=O)(=O)N2CCCCC2)c1)c1ccccc1NS(=O)(=O)c1ccc(F)cc1 | 58% (inactive) | 26% |
| O=C(c1ccc(Cl)cc1)c1c[nH]c(C(=O)NNc2ccccc2)c1 | -4.1% (inactive) |  |
| Cc1ccn2c(Nc3ccc4c(c3)OCO4)c(-c3ccccn3)nc2c1 | 114% (active) |  |
| O=C(NCCCc1ccccc1)[C@@H]1Cc2ccccc2CN1 | -0.5% (inactive) |  |
| O=C1Nc2ccccc2Oc2cc([N+](=O)[O-])cc(Oc3ccccc3)c21 | 59.7% (active) |  |
| Cc1c(Br)c(O)c(Br)c(O)c1/C=N/n1c(-c2ccccc2)n[nH]c1=S | 62.9% (inactive) | 47.6% |
| COc1c2ccccc2c(OC)c2ccccc12 | 1.5% (inactive) |  |
| CCN(CC)Cc1c(O)ccc2c(-c3ccccc3)cc(=O)oc12 | -2.2% (inactive) |  |
| Cc1ccc(/C=C(\C#N)C(=O)Nc2cccc3ncccc23)o1 | 77.8% (active) |  |
| O=c1c2ccccc2nc(/C=C/c2c[nH]c3ccccc23)n1CCO | 5.3% (inactive) |  |
| Cc1cccc(NS(=O)(=O)c2ccc3c(c2)oc(=O)n3C)c1C | 2.3% (inactive) |  |
| O=C(O)CCCN1C(=O)/C(=C/C=C/c2ccco2)SC1=S | 55.6% (inactive) | 27.4% |
| Cc1ccc(/C=C/S(=O)(=O)NCC(=O)O)cc1 | 4.8% (inactive) |  |
| CCN1C(=O)/C(=C\c2cn(-c3ccccc3)nc2-c2cccnc2)SC1=S | 3.5% (inactive) |  |
| O=C(CNC(=O)c1ccccc1F)NC1CC1 | -0.1% (inactive) |  |
| O=C(Nc1ccccc1)OC1C2CCC1C(N1CCCCC1)CC2 (stereo not drawn) | 1.6% (inactive) |  |
| O=C(CCCc1ccccc1)Nc1ccccn1 | -1.4% (inactive) |  |
| CC(=O)Nc1ccc(S(=O)(=O)N2CCN(S(=O)(=O)N3CCCCC3)CC2)cc1 | 0.1% (inactive) |  |
| O=[N+]([O-])c1nn(-c2ccc3c(c2)OCCO3)n(O)c1=NCc1ccccc1Cl | 1.5% (inactive) |  |
| CCOC(=O)C1=C(C)C2C3C(=O)N(c4cc(C)ccc4C)C(=O)C3C1(C)C1C(=O)N(c3cc(C)ccc3C)C(=O)C21 (stereo not drawn) | -0.1% (inactive) |  |
| O=C(NC1CCCC1)C(c1cccs1)N(C(=O)c1csnn1)c1ccccc1F (stereo not drawn) | 0.9% (inactive) |  |
| O=C(Nc1ccc([N+](=O)[O-])cc1)N1CCCCCC1 | -1.7% (inactive) |  |
| Cc1ccc(S(=O)(=O)Cc2cn3cccnc3n2)cc1 | -2.2% (inactive) |  |
| Cc1sccc1C1C(C#N)=C(N)SC(N)=C1C#N | 32.9% (inactive) |  |

| SMILES | inhibition (at 20 µM) | inhibition [1] |
| --- | --- | --- |
| Cc1ccc(/C=C(\C#N)C(=O)NC(C)c2ccccc2)o1 (stereo not drawn) | 0.2% (inactive) |  |
| CCOc1ccc2cc(C(=O)NCc3ccccc3)c(=N)oc2c1 | 0.1% (inactive) |  |
| O=C(CS(=O)(=O)Cc1ccccc1)N1CCN(c2cccc(C(F)(F)F)c2)CC1 | 4.6% (inactive) |  |
| COc1cc(-c2ccc(Nc3ccccc3C(=O)O)c(OC)c2)ccc1Nc1ccccc1C(=O)O | 61% (active) |  |
| Cc1ccccc1C(=O)NC1CCN(CC(=O)Nc2nccs2)CC1 | 2.2% (inactive) |  |
| Cc1cc(C)c(C(=O)Nc2ccc(S(=O)(=O)Nc3onc(C)c3C)cc2)c(C)c1 | 0.9% (inactive) |  |
| Cc1ccc(S(=O)(=O)N/N=C\c2cc([N+](=O)[O-])ccc2Cl)cc1 | 2.5% (inactive) |  |
| Cc1ccc(/C=C(\C#N)C(=O)Nc2ccccn2)o1 | 0.3% (inactive) |  |
| C=CCn1c(C)c(/C=C/c2cc[n+](C)cc2)c2ccccc21 | 103% (active) | 81% |
| Cc1ccc(/C=C2\SC(N3CCCC3)=NC2=O)cc1 | -0.9% (inactive) |  |
| CCn1c(C)c(C(C)=O)c(N2CCN(c3ccccn3)CC2)nc1=S | 6.8% (inactive) |  |
| O=C(CSC1=NCCS1)N1CCCC1 | 4.9% (inactive) |  |
| Oc1c(C=Nc2cccnc2)sc2ccccc12 | 1.4% (inactive) |  |
| CCN(CC)c1ccc(/C=C2/C(=O)ON=C2C)cc1 | 100% (active) |  |
| COc1ccc(OC)c(/C=c2\sc3nc(-c4cccs4)nn3c2=O)c1 | 60.9% (active) | 58% |
| Fc1ccc(OCCCCCCN2CCCC2)cc1 | 0.7% (inactive) |  |
| O=C(O)c1cccc(-c2ccc(/C=c3/sc4nc5ccccc5n4c3=O)o2)c1 | 78% (active) |  |
| Cc1ccc(-n2nc3c(c2NC(=O)c2ccc4c(c2)OCO4)CS(=O)C3)cc1 (stereo not drawn) | -0.3% (inactive) |  |
| C(=N\Nc1nc(N2CCCC2)nc(N2CCCC2)n1)/c1ccncc1 | -0.1% (inactive) |  |
| CC(C)(C)OC(=O)CN1C(=O)S/C(=C\c2ccc(-c3cccc(C(=O)O)c3)o2)C1=O | 51.8% (inactive) | 40.6% |
| Cc1ccc(NC(=O)CN2C(=O)S/C(=C\c3ccc(-c4cccc(C(=O)O)c4C)o3)C2=O)cc1 | 63.2% (active) |  |
